According to PubChem BioAssay AID1159580 (chemical genetic matrix, 2015):
Several values for one entry are separate records, joined by “and”; a condition that tells them apart may be missing. Equal values may be shown once. Screen size: about 5,500 compounds; about 2,000 (36%) were called active. Not shown: some 18% with an inconclusive outcome. No stated cut-off is given here; in the data, active means normalized growth mostly below about 0.91 (no sharp cut-off); inconclusive means no clear call, values can overlap the other calls; inactive means mostly above about 0.92. Some of the results follow.

Test: chemical genetic growth profiling, strain panel (AID 1159580);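 further: tested at 20 µM; growth read once vehicle control cultures reached saturation at 30 °C; 1 = growth at the plate median or of vehicle wells; lower values mean less growth of the strain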
Details: S. cerevisiae deletion strains, growth OD

Measured: normalized growth

NC[C@H]1O[C@H](O[C@H]2C(O[C@@H]3O[C@H](CO)[C@@H](O)[C@H]3O)[C@@H](O)[C@H](N)C[C@@H]2N)[C@H](N)[C@@H](O)[C@@H]1O (some centres not stated)
inactive: locus YAL013W, strain DEP1, hits give low values 1 | locus YAL021C, strain ccr4, hits give low values 1.02 | locus YAL026C, strain drs2, hits give low values 0.998 | locus YAL030W, strain snc1, hits give low values 0.994 | locus YBL061C, strain skt5, hits give low values 0.997 | locus YBR009C, strain hhf1, hits give low values 0.975 | locus YBR021W, strain FUR4, hits give low values 0.969 | locus YBR023C, strain chs3, hits give low values 0.995 | locus YBR171W, strain sec66, hits give low values 0.992 | locus YBR229C, strain ROT2, hits give low values 0.99 | locus YBR231C, strain swc5, hits give low values 0.998 | locus YBR279W, strain paf1, hits give low values 0.999 | locus YCL011C, strain gbp2, hits give low values 1 | locus YCL016C, strain dcc1, hits give low values 0.996 | locus YCL029C, strain bik1, hits give low values 0.987 | locus YCL061C, strain MRC1, hits give low values 0.989 | locus YCL069W, strain vba3, hits give low values 0.997 | locus YCR088W, strain abp1, hits give low values 0.998 | locus YDL005C, strain med2, hits give low values 1.01 | locus YDL035C, strain GPR1, hits give low values 1.01 | locus YDL040C, strain nat1, hits give low values 0.983 | locus YDL074C, strain BRE1, hits give low values 0.985 | locus YDL101C, strain DUN1, hits give low values 0.987 | locus YDL134C, strain PPH21, hits give low values 0.988 | locus YDL185W, strain tfp1, hits give low values 0.983 | locus YDL192W, strain arf1, hits give low values 0.996 | locus YDR001C, strain nth1, hits give low values 0.989 | locus YDR069C, strain doa4, hits give low values 0.99 | locus YDR101C, strain arx1, hits give low values 0.972 | locus YDR137W, strain rgp1, hits give low values 1.02 | locus YDR150W, strain NUM1, hits give low values 1 | locus YDR159W, strain sac3, hits give low values 0.982 | locus YDR162C, strain NBP2, hits give low values 1 | locus YDR195W, strain ref2 0.939 | locus YDR297W, strain sur2, hits give low values 0.99 | locus YDR318W, strain mcm21, hits give low values 0.996 | locus YDR334W, strain swr1, hits give low values 0.997 | locus YDR335W, strain msn5, hits give low values 0.994 | locus YDR388W, hits give low values 0.992 | locus YDR392W, strain spt3, hits give low values 0.918 | locus YDR502C, strain sam2, hits give low values 0.998 | locus YEL003W, strain gim4, hits give low values 1 | locus YEL037C, strain rad23, hits give low values 0.995 | locus YEL061C, strain CIN8 (second series), hits give low values 0.991 | locus YEL061C, strain CIN8, hits give low values 0.999 | locus YER015W, strain faa2, hits give low values 0.998 | locus YER016W, strain bim1, hits give low values 0.993 | locus YER110C, hits give low values 0.993 | locus YER111C, strain swi4, hits give low values 0.977 | locus YER155C, strain BEM2 (second series), hits give low values 0.974 | locus YER155C, strain BEM2, hits give low values 0.957 | locus YER167W, strain BCK2, hits give low values 1 | locus YFR010W, strain ubp6, hits give low values 0.999 | locus YGL078C, strain dbp3, hits give low values 0.988 | locus YGL086W, strain mad1, hits give low values 0.994 | locus YGL167C, strain pmr1, hits give low values 0.992 | locus YGL173C, strain kem1, hits give low values 1 | locus YGL227W, strain vid30, hits give low values 0.989 | locus YGL240W, strain doc1, hits give low values 0.991 | locus YGL248W, strain PDE1, hits give low values 0.994 | locus YGL253W, strain hxk2, hits give low values 0.985 | locus YGR078C, strain PAC10, hits give low values 0.994 | locus YGR135W, strain pre9, hits give low values 0.985 | locus YGR229C, strain SMI1, hits give low values 1.03 | locus YGR252W, strain gcn5, hits give low values 1.08 | locus YHR013C, strain ard1, hits give low values 0.976 | locus YHR027C, strain rpn1, hits give low values 1 | locus YHR030C, strain SLT2, hits give low values 0.994 and 0.986 | locus YHR079C, strain IRE1 (second series), hits give low values 0.983 | locus YHR079C, strain IRE1, hits give low values 0.993 | locus YHR094C, strain hxt1, hits give low values 0.99 | locus YHR129C, strain ARP1, hits give low values 0.986 | locus YHR142W, strain chs7, hits give low values 1.01 | locus YHR200W, strain rpn10, hits give low values 0.989 | locus YIL066C, strain RNR3, hits give low values 0.991 | locus YIL073C, strain SPO22, hits give low values 1.01 | locus YIL125W, strain kgd1, hits give low values 1 | locus YIR030C, strain dcg1, hits give low values 0.988 | locus YJL092W, strain hpr5, hits give low values 0.994 | locus YJL095W, strain BCK1 (second series), hits give low values 0.995 | locus YJL095W, strain BCK1, hits give low values 0.984 and 1.02 | locus YJL115W, strain asf1, hits give low values 0.995 | locus YJL129C, strain trk1, hits give low values 1 | locus YJL134W, strain LCB3, hits give low values 0.992 | locus YJL154C, strain vps35, hits give low values 0.986 | locus YJL164C, strain tpk1, hits give low values 1 | locus YJL166W, strain qcr8, hits give low values 1.01 | locus YJL168C, strain set2, hits give low values 0.986 | locus YJL187C, strain SWE1 (second series), hits give low values 0.991 | locus YJL187C, strain SWE1, hits give low values 0.997 | locus YJR043C, strain POL32, hits give low values 0.994 | locus YJR066W, strain TOR1, hits give low values 0.93
